Bioassay records as filed in PubChem.
Compounds with a hit are over-represented: about 2.3% of the library has one in this group of screens.
Tau fluor cs: counter-screen for tau fibril formation inhibitors; tau K18 P301L Alexa594 fluorescence, heparin fibrillization; Potency, µM (top dose mostly 57.7 µM), for inactives: at the top dose activity change, negative = decrease; 280,000 tested, 0.93% active; AID 1463; note: potency is the fitted concentration of half-maximal effect; nearly all actives have a fitted effect of over 55% in size
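Human K18 P301L tau (15 uM unlabeled plus 0.24 uM Alexa 594-labeled, final) in 100 mM sodium acetate pH 7 was mixed with compound and 20 uM heparin and incubated 6 hr at 37 C.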
USP1-UAF1 inh: inhibitors of human USP1/UAF1 deubiquitinase. AID 743255. O94782. recombinant USP1/UAF1, Ub-Rhodamine cleavage fluorescence. 390,000 tested, 0.23% active. Potency, µM (titrated, usually from 57.1 µM), for inactives: top-dose activity change, negative = inhibition, most hits filed as inhibitors; note: potency is the fitted concentration of half-maximal effect; nearly all actives have a fitted effect of over 60% in size
Target sequence (O94782 whole entry, looked up): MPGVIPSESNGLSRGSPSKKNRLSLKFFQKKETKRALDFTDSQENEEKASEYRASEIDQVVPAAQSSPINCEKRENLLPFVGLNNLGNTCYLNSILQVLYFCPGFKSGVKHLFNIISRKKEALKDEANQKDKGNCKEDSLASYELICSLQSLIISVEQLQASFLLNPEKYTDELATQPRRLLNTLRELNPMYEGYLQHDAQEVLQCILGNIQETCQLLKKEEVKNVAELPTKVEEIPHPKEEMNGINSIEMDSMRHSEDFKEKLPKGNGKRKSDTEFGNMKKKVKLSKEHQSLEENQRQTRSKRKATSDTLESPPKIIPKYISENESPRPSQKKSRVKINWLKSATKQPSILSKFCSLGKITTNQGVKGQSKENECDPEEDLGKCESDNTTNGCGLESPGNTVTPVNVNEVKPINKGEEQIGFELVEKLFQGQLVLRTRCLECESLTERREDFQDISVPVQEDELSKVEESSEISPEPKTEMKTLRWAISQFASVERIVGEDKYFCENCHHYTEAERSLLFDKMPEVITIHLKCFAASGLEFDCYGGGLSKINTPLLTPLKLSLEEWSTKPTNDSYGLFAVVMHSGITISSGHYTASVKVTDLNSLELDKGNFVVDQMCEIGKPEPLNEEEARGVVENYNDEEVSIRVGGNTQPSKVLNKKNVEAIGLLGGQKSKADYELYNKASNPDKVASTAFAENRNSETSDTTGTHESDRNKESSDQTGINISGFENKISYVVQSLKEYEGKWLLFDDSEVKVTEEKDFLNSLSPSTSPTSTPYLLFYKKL
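High-throughput fluorogenic screen: 1nM USP1/UAF1 complex, Ub-Rho substrate 150nM final, 50mM HEPES pH 7.8 with 0.5mM EDTA, 0.1 mg/ml BSA, 1mM TCEP and 0.01% Tween-20.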
Tau fibril FP: tau fibrillization inhibition (FP); P10636; K18 P301L tau heparin fibrillization, Alexa594 FP, 6 h; Potency, µM (titrated, usually from 57.7 µM), for inactives: top-dose activity, negative = inhibition, most hits filed as inhibitors; 280,000 tested, 0.39% active; AID 1468; note: potency is the fitted concentration of half-maximal effect; nearly all actives have a fitted effect of over 55% in size
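Compound effects on tau fibrillization are measured by Alexa 594 fluorescence polarization (ex 555, em 632 nm). K18 P301L tau is used at 15 uM with 0.24 uM labeled tracer, and 20 uM heparin induces aggregation over 6 hr at 37 C.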
Coupling enz: coupling enzyme interference in Giardia aldolase counter-screen; coupling enzyme system counterscreen, AmpLite Red fluorescence; activity change, negative = inhibition, % at 58.2 µM, hits read low; 290,000 tested, 0.67% active; AID 2472; in the data active = activity change below about -30%
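Counterscreen lacking aldolase: glyceraldehyde-3-phosphate coupling-enzyme reagent preincubated 10 min at RT with compound (at 57.5 uM final), then substrate/coupling system with AmpLite Red added; fluorescence read at 525/598 nm after 20 min RT.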
Tau fibril ThT: tau fibrillization inhibition (ThT binding) | 270,000 tested, 2.1% active | P10636 | recombinant tau K18 P301L (four-repeat tau fragment), heparin-induced fibrillization, ThT fluorescence | Potency, µM (top dose mostly 57.4 µM), without a hit: top-dose activity, negative = inhibition, most hits filed as inhibitors | AID 1460; note: potency is the fitted concentration of half-maximal effect; nearly all actives have a fitted effect of over 55% in size
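In this qHTS, human K18 P301L tau is incubated with compound and heparin for 6 hr at 37 C, and Thioflavin T fluorescence then reports fibril load.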
* marks the source's active call; other numbers are inactive results; ? = inconclusive; · = no result given; ! = not active in a repeat; [ ] = another dose, or the depositor's remark. Unless noted, calls come from the whole dose curve; as a rule, active = well fitted curve in the direction sought with a large enough effect; inconclusive = small, poorly fitted or top-dose-only effect, or another doubt; inactive = no such curve, though single readings can be large; an effect the other way counts as inactive or inconclusive. % is set by controls: 0 for no effect and ±100 for the full control effect.

SMILES	Tau fluor cs	USP1-UAF1 inh	Tau fibril FP	Coupling enz	Tau fibril ThT
CN1CCC2(CC1)C1CN(C)CC=C1C(C#N)=C(N)C2(C#N)C#N (stereo not drawn)	-10.3%	28.2µM*!	?	-12.3	?
COc1ccccc1NC(=O)CSc1ncc2c(n1)-c1cc(Cl)ccc1N(Cc1ccccc1)S2(=O)=O	-27.0%	1.3%	-5.7%	·	-3.3%
O=C(c1ccccc1Cl)n1nc(-c2ccco2)nc1NCc1cccs1	?	-19.2%	-18.0%	·	-15.5%
CCN(CC)C(=O)CSc1nnc2sc3ccccc3n12	5.9%	-3.0%	2.3%	-0.4	2.1%
COc1cccc(CN2CCN(C3CCN(c4ccccc4C)CC3)CC2CCO)c1 (stereo not drawn)	-8.9%	-11.8%	-0.9%	-2.1	-11.7%
CCOC(=O)c1c(-c2ccccc2)csc1NC(=O)c1cc(-c2cccc(OC)c2)on1	-17.4%	2.4%	?	·	31.6µM*
CN(C)c1ccc(C(CNC(=O)c2c(F)cccc2Cl)N2CCOCC2)cc1 (stereo not drawn)	-8.8%	-21.7%	9.7%	·	-10.9%
CCNc1ccc(C(=O)NN=C2CCCC2)cc1[N+](=O)[O-]	-18.1%	-17.8%	3.9%	-1.3	8.91µM*
Oc1cccc2cnccc12	-9.2%	-5.7%	-3.5%	-9.0	-8.1%
CCC(=O)Nc1ccc(C(=O)N/N=C/c2c(C)[nH]c3ccccc23)cc1	?	-1.1%	?	-0.4	11.2µM*
CN1CCc2c(sc3nc(NN)n(-c4ccc(Cl)cc4)c(=O)c23)C1	·	-24.9%	·	-1.6	·
NC(=O)SCC(=O)Nc1ccccc1C(=O)O	-17.3%	-20.4%	?	1.6	22.4µM*
COC(=O)c1cc2sccc2n1Cc1nc(-c2cccc(Br)c2)oc1C	-14.1%	-3.4%	0.4%	·	-4.1%
COc1cccc(-c2ccc3c(N)c(C(=O)NCc4ccc(Cl)cc4)sc3n2)c1	4.47µM*[quencher]	-20.7%	10.4%	·	?
O=C(O)Cc1ccc(N=Nc2c(O)c(C(=O)O)cc3ccccc23)cc1	-26.5%	-25.6%	?	-8.6	12.6µM*
COc1ccc2c(c1)c1ccc3c(c1n2C)C(=O)C=CC3=O	3.55µM*[quencher]	-19.3%	15.8µM*	-14.9	5.01µM*
O=C1C=CC(=O)C(C2=C3C(=O)N(CCc4ccccc4)CC(=O)N3CCC2)=C1	?	-11.9%	?	-55.0*	15.8µM*
CCCCNC(=O)CCCCCn1c(=O)[nH]c2ccccc2c1=O	-5.3%	-0.9%	-1.3%	·	-3.4%
COc1cc(Br)cc(CNc2ccc(F)c([N+](=O)[O-])c2)c1O	25.1µM*[quencher]	-20.7%	-1.3%	-10.1	15.8µM*
COc1ccc(N2C(=O)C(Cl)=C(Nc3ccccc3O)C2=O)cc1	?	-2.6%	?	-0.8	10µM*
CCOc1ccc2c(c1)-c1c(ssc1=S)C(C)(C)N2C	12.6µM*[quencher]	-27.4%	-2.1%	0.2	14.1µM*
CCOc1cc(/C=N/NC(N)=O)cc(Br)c1OCc1ccccc1F	?	-10.5%	?	2.1	-9.6%
CN1CCc2c(sc3c2C(=O)NC(c2cn(Cc4ccccc4)c4ccccc24)N3)C1 (stereo not drawn)	-24.9%	-26.7%	?	-3.4	17.8µM*
Cc1ccc(C)c(N2CCN(C(=O)CN3C(=O)COc4ccc(S(=O)(=O)N5CCCC5)cc43)CC2)c1	1.6%	-12.2%	-3.5%	·	-2.8%
Cc1ccc(C2c3c(oc4ccccc4c3=O)C(=O)N2c2ccc(C)cn2)cc1 (stereo not drawn)	-7.4%	-5.7%	-4.4%	·	-1.7%
SMILES	Tau fluor cs	USP1-UAF1 inh	Tau fibril FP	Coupling enz	Tau fibril ThT
CCCCSc1nnc2c(n1)OC(C)N(C(C)=O)c1ccccc1-2 (stereo not drawn)	8.2%	-10.1%	1.5%	·	12.2%
Cc1ccccc1-c1nn2c(=O)cc(CN3CCN(S(=O)(=O)c4ccc(Cl)cc4)CC3)nc2s1	-12.7%	-32.1%	-7.5%	·	-7.8%
COc1ccccc1NC(=O)CSc1nnc(NC(=O)Nc2ccc(C)cc2)s1	?	-10.0%	15.8µM*	·	2.9%
COc1cc(/C=C2\SC(=S)N(C(C(=O)O)c3ccccc3)C2=O)ccc1O (stereo not drawn)	-10.1%	?	-7.3%	11.9	7.08µM*
COc1ccc2nc(N3CCN(C(=O)C4CC4)CC3)sc2c1	-18.6%	-19.1%	-7.4%	·	?
CCOC(=O)c1c(N)sn(-c2ccccc2)c1=S	-9.7%	-18.7%	-3.8%	1.0	-10.1%
CCSc1nc2ccccc2n1CC(N)=O	3.2%	-12.5%	6.7%	-0.9	-0.8%
O=C(Nc1ccccc1C(=O)OCc1cc(=O)n2nc(C3CC3)sc2n1)c1cccc(F)c1	7.2%	-8.0%	4.2%	·	9.6%
Cc1ccc(NC(=O)c2sc3nc4c(cc3c2N)CN(Cc2ccccc2)CC4)cc1	-15.6%	?	6.1%	·	?
O=C(Nc1ccccc1)Nc1nnc(Cc2ccc([N+](=O)[O-])cc2)s1	?	-19.5%	?	-0.7	-14.3%
CCC(=O)OCCNc1cc(Sc2nc3ccccc3[nH]2)c2nonc2c1[N+](=O)[O-]	?	-5.0%	?	-1.8	8.91µM*
Nc1ccc2nc(CN3CCOCC3)[nH]c2c1	-10.1%	?	-0.9%	-32.4*	?
Cc1ccc(S(=O)(=O)Nc2cc(=O)[nH]c(SCC(=O)Nc3cccc(C)c3)n2)cc1	?	-2.3%	15.8µM*	0.8	·
CCN(CC)c1ccc(NC(=O)COC(=O)CCC(=O)c2cccs2)cc1	·	-19.1%	·	·	·
CCOc1ccc(/C=C2/SC(=S)N(C(C(=O)O)c3ccccc3)C2=O)cc1OCC (stereo not drawn)	-34.6%	-6.2%	?	-0.2	15.8µM*
Cc1cc(O)ccc1N/C=C1\CCCC1=O	-20.3%	-15.0%	?	-44.4*	28.2µM*
CC(=O)N1CCN(c2ccc(NC(=O)c3ccc([N+](=O)[O-])cc3)cc2)CC1	·	-13.0%	·	0.3	·
CC1(C)C=C2C(=NN(c3ccccc3)C(N)=C2C#N)CO1	·	4.47µM*	·	-62.1*	·
Cc1cc(SC#N)cc(C)c1NC(=O)CCl	-5.2%	-22.6%	-2.3%	0.9	-6.9%
CCCCC(CC)Cn1c(O)c(/C=C2\C=NN=C2c2ccccc2)sc1=S (stereo not drawn)	-0.3%	-20.9%	17.8µM*	-2.4	1.0%
CC1(C)Cc2ccccc2C(/C(=N\Nc2cccc(Cl)c2)C(N)=O)=N1	?	-26.7%	9.4%	-5.1	14.1µM*
COc1ccc(NCc2cc3cc(OC)ccc3[nH]c2=O)cc1	-24.9%	-24.7%	-4.4%	-20.0	7.94µM*
Cc1ccc(CNc2ccc3c(c2)OCO3)c(C)c1	?	·	?	-37.1*	12.6µM*
COc1cccc(N2CCN(C(=O)Cn3c(-c4cccs4)cc4ccccc43)CC2)c1	-13.8%	0.5%	?	·	-4.8%
CCc1nnc(NS(=O)(=O)c2ccc(NC(=S)NC(=O)/C=C/c3ccc(C(C)C)cc3)cc2)s1	-11.6%	25.1µM*	-3.6%	7.2	?
